This is a sample that favours compounds with a hit; in the whole collection about 2.5% have one here.
MRP-1 activ – H69AR viability gain despite doxorubicin, primary screen, MRP-1 activator project, H69AR cells, CellTiter-Glo; 0.61% of 140,000 active; viability rescue; viability increase, % at 10 µM;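 active = viability gain under doxorubicin at or above a set limit, the compound median plus 3 SD, cut at about 4.7% in these data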;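 also: MRP-1 overexpressing cells given doxorubicin 25 µM after compound pretreatment; 18-22 h compound pretreatment then 72 h with doxorubicin before readout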
sEH inh – soluble epoxide hydrolase inhibitors, primary screen, biochemical, human sEH; inhibition, % at 2 µM; 0.34% of 91,000 active; recombinant human sEH enzymatic activity assay; AID 707, 2007; in the data active = inhibition above about 80%
Target sequence (P34913 whole entry, looked up): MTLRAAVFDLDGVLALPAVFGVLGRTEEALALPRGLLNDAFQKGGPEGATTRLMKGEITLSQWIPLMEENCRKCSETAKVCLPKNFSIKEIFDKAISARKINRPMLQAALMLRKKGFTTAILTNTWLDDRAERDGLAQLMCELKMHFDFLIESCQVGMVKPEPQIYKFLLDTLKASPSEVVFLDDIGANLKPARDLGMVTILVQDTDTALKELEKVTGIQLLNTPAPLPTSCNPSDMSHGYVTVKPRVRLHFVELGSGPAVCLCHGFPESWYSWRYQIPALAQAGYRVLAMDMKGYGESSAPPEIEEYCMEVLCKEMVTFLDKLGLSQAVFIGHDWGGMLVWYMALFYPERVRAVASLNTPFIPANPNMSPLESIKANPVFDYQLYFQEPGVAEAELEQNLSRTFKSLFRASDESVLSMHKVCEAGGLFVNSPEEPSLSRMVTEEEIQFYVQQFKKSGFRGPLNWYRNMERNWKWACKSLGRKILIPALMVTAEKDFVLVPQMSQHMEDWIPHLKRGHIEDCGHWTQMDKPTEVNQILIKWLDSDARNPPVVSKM
SDO1 yeast rescue – growth rescue of sdo1-depleted yeast, primary screen, S. cerevisiae, bone marrow failure model; S. cerevisiae sdo1-depleted JHY4D growth rescue, OD600 30 h; active compounds read high; pdr5 snq2 efflux-pump mutant strain; z-score at 10 µM; 0.21% of 140,000 active; AID 817, 2007;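 active = z-score above 3 at both the 24 hr and the 30 hr optical density reads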
sEH act – soluble epoxide hydrolase activators, primary screen, biochemical, human sEH; Bifunctional epoxide hydrolase 2 (Homo sapiens), P34913; purified human sEH enzymatic activity, activator screen; activation, % at 2 µM; 0.04% of 91,000 active; AID 717, 2007; in the data active = activation above about 37%
MRP reversal – reversal of MRP1-mediated doxorubicin resistance, primary screen, H69AR cells, doxorubicin co-treatment. H69AR cells + 2 uM doxorubicin, CellTiter-Glo, 72 h. differential viability (reversal), % at 10 µM. 0.04% of 85,000 active. AID 602, 2007;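 active = viability drop by adding the cancer drug above about 55%, with treated viability meeting a 40% cutoff, limit read from the data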;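 also: larger differential means the compound sensitizes cells more to doxorubicin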
Measles CPE – compounds protecting cells from measles virus cytopathic effect, primary screen, measles RdRp inhibitor project, single point, MLSMR library, absorbance; protection (pct of control), % at 4 µM; AID 841, 2007; 1.5% of 140,000 active; Measles virus-infected cells, CPE protection; in the data active = protection mostly above about 24%, no sharp cut-off; inactive = mostly below about 26%
Of the large screens only hits and unclear results are named; the others gave an inactive call.

CN1C(c2ccc(F)cc2)=CS/C1=C(\C#N)c1nnc2n1-c1ccccc1SC2	Measles CPE 31
COc1ccc(C(=O)NNC(=S)NC2CCCCC2)cc1OC	none (no result: MRP reversal)
N#Cc1c(NC(=O)COC(=O)c2ccc(S(=O)(=O)N3CCCC3)cc2)sc2c1CCCCC2	none (no result: sEH inh, sEH act, MRP reversal)
O=C1CN(C(=O)COC(=O)c2ccccc2NC(=O)c2ccco2)c2ccccc2N1	none
CCOc1ccc(C(Nc2ccc(C)cc2)P2(=O)OCCC(C)O2)cc1 (stereo not given)	none
O=C1CN(C(=O)CSc2nc(-c3ccc(Cl)cc3)cs2)c2ccccc2N1	none (no result: sEH inh, sEH act, MRP reversal)
COC(=O)[C@@H](NC(=O)Nc1ccc(C(C)=O)cc1)C(C)C	Measles CPE 104.2
CC(C)NC(=S)NC(=O)/C=C/c1ccc(F)cc1	Measles CPE 36 (no result: sEH inh, sEH act, MRP reversal)
COC(=O)c1cccc(NC(=O)CSc2nc3cccnc3n2C)c1	Measles CPE 62.6 (no result: sEH inh, sEH act)
CC/C(=C\C(=O)c1cccnc1)Nc1ccc(C)c(C)c1	none (no result: sEH inh, sEH act)
Cc1cc(C)c(C(=O)C2OC(=O)C(C)(C)C(=O)C2(C)C)c(C)c1 (stereo not given)	none
CCn1ncc(Br)c1C(=O)Nc1sc2c(c1C(N)=O)CCC2	Measles CPE 33.4
COc1ccc(/C=N/NC(=O)COc2ccc(Cl)cc2Cl)cc1Cn1nc(C)cc1C	none (no result: sEH inh, sEH act, MRP reversal)
O=c1nc(/C=C/c2cc([N+](=O)[O-])ccc2Cl)cc(C(F)(F)F)[nH]1	Measles CPE 55
COCC(=O)Nc1cccc(C(F)(F)F)c1	Measles CPE 37
Cc1cccc(-c2nc(C#N)c(NC3CCCCC3)o2)c1	Measles CPE 43
COC(=O)CCC(=O)COc1ccc(OC)cc1C#N	none
CN(C)c1nc(OCCOC(=O)COc2ccc(Cl)cc2Cl)nc(N(C)C)n1	none (no result: sEH inh, sEH act)
Cc1c(/C=N\NC(=O)C2COc3ccc(C(C)(C)C)cc3O2)c2ccccc2n1C (stereo not given)	none (no result: sEH inh, sEH act, MRP reversal, Measles CPE)
O=C1C=C(NCc2ccco2)CCC1	none
Nc1ccc(C(=O)OCC(=O)N2c3ccccc3Sc3ccccc32)cc1[N+](=O)[O-]	MRP-1 activ 8.7, Measles CPE 33.2 (no result: sEH inh, sEH act, MRP reversal)
Cc1cc2cc(CNC(=O)NC3CCCCC3)ccc2[nH]1	sEH inh 90.2
CSc1ccc(S(=O)(=O)Nc2ccc3c(c2)OCCO3)cc1	Measles CPE 42 (no result: sEH inh, sEH act)
CC1CCCCN1C(=O)Cn1cc(C#N)c2ccccc21 (stereo not given)	Measles CPE 40
Cc1ccc(N)c2c1OCCC2=O	none (no result: sEH inh, sEH act, MRP reversal)
CCOC(=O)c1c(-c2cccc([N+](=O)[O-])c2)csc1NC(=O)C1CCCCC1	MRP-1 activ 9.4 (no result: sEH inh, sEH act, MRP reversal)
Cc1ccc(C(=O)CCC(=O)Nc2ccc(Cl)c(S(=O)(=O)Nc3cccc(Cl)c3)c2)cc1	MRP-1 activ 7.8 (no result: sEH inh, sEH act, MRP reversal)
O=C(NNS(=O)(=O)c1ccccc1)C(O)(c1ccccc1)c1ccccc1	Measles CPE 63 (no result: sEH inh, sEH act, MRP reversal)
CCCCCCC(=O)NC(Nc1ccc(S(N)(=O)=O)cc1)C(Cl)(Cl)Cl (stereo not given)	Measles CPE 32 (no result: MRP reversal)
Cc1cc(C)c2oc(C(=O)Nc3ccc(S(=O)(=O)N4CCC(C)CC4)cc3)cc(=O)c2c1	Measles CPE 56 (no result: sEH inh, sEH act, MRP reversal)
CC(C)C(=O)N=C1NC(=O)CS1	none (no result: sEH inh, sEH act, MRP reversal)
CN(C)S(=O)(=O)c1ccc(NC(=O)N2CCN(c3ccccc3)CC2)cc1	Measles CPE 40 (no result: MRP reversal)
Cc1scc(C(=O)N2CCN(S(C)(=O)=O)CC2)c1-c1ccccc1	none
N#CCSc1nc2ccc(N3CCCCC3)cc2c(=O)n1Cc1ccccc1	MRP-1 activ 4.8
CCn1ncc(/C=N\NC(=O)Cc2ccc([N+](=O)[O-])cc2)c1C	Measles CPE 46.5 (no result: sEH inh, sEH act, MRP reversal)
COc1cc(OC)c(C(=O)OC(C)C(=O)Nc2cccc(C(F)(F)F)c2)cc1OC (stereo not given)	none (no result: sEH inh, sEH act, MRP reversal)
CN(C)c1nc(SCCOC(=O)COc2ccc(Cl)cc2Cl)nc(N(C)C)n1	Measles CPE 105
Cc1nn(Cc2ccccc2)c(C)c1NC(=O)c1noc2c1CCc1ccccc1-2	MRP-1 activ 6.5
Nc1nnnn1/N=C/c1ccc(O)cc1	Measles CPE 49.8
CCOc1ccc(N2C(=O)CC(N3CCC(O)(c4ccc(Br)cc4)CC3)C2=O)cc1 (stereo not given)	none
Cc1ccc(C(=O)NCc2ccco2)cc1S(=O)(=O)Nc1cccc(Cl)c1	none (no result: MRP reversal)

Source: PubChem
